Assay [1] is described as follows: P. berghei load reduction in hepatocytes – cell-based, HepG2, luciferase luminescence, HepG2 viability, primary screen (AID 624349).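 Note: 100% = mean of DMSO negative control wells on the same plate.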 Particulars: P. berghei liver stage in HepG2, luciferase luminescence, concentration not given here; parasite load remaining: stronger effect = lower value; viability: measured here: HepG2 viability without parasites.
Assay [2] can be described thus: EMT-state selective cytotoxicity in co-culture – imaging, PC-3E GFP, TEM4-18 mCherry, primary screen (AID 1345086;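 active = compounds killing one labelled cell type while sparing the other, by normalised counts and ratio limits, not self-fluorescent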;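 for all read-outs here: cells exposed to compound for 72 h before imaging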;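 for red/green cell ratio (normalised): normalised mesenchymal count divided by normalised epithelial count so high means epithelial killing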). Conditions: PC-3E GFP / TEM4-18 mCherry co-culture, imaging cell counts, at 1 µM; for red/green cell ratio (normalised): actives lie on both sides, counts scaled to control wells, 1 = unselective.
The nature of assay [3]: viability loss with induced miR-34 in A549 – imaging, A549 dox-inducible miR-34, nuclei and caspase counts, primary screen (AID 1347080;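 active = compounds whose cell count with miR-34 switched on is under 0.7 times the count with it off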). Particulars: A549 miR-34 inducible, Hoechst nuclei count, 48 h.
Setting [4] is: measured here: epithelial PC-3E GFP cell survival.
[5] abbreviates: measured here: mesenchymal TEM4-18 mCherry cell survival.
Setting [6] is: stronger effect = lower value, cell number ratio, induced over uninduced.
Setting [7] is: measured here: relative caspase fold change +Dox/-Dox.
Where [8] appears, read: measured here: total cells with miR-34 induction, stronger effect = lower value.
[9] abbreviates: measured here: total cells without miR-34 induction.

SMILES strings stand for the structures. Values joined by “and” are separate entries in the source; they are usually repeats but may differ in a detail not shown here. Equal values may be shown once. Active and inactive are the calls of the source. Cut-off read from the data, not from the text of the source, unless noted: active = parasite load remaining mostly below about 12% (no sharp cut-off); inactive = mostly above about 10%. Numbered stars: 1 amine (or outer) side, 2 acyl side, 3 side chain; on linkers, the order of the positions; unused ones are H or OH. Bridge positions count the residues as written; N and C are the ends. Square brackets hold non-standard residues; d marks the D form. Side chains are listed from the residue outwards. Peptide text beside a SMILES is read from it. I, II: the chains in the order shown. * marks the point of attachment. Actinocin(9to1) = Cc1c2oc3c(C)ccc(C(=O)[*:1])c3nc-2c(C(=O)[*:2])c(N)c1=O; X2 = CCC(C)C(N)C1=NC(C(=O)*)CS1; NMeV = CN[CH](C(=O)O)C(C)C; Orn = NCCC[CH](N)C(=O)O; Sar = CNCC(=O)O

For the molecule `C#C[C@]1(OC(C)=O)CCC2C3CCC4=C/C(=N/O)CCC4C3CC[C@@]21CC` (some centres not stated), in assay [1], the parasite load remaining was 66.7% (inactive). Further, in assay [1], the viability was found to be 100%. Moreover, the red/green cell ratio (normalised) in assay [2] was 0.75 (inactive). Also, the values for the normalised cell number in assay [2] (setting [4]) and in assay [2] (setting [5]) were 1.02 and 0.76, respectively. Further, the fold change is 0.914 (inactive) in assay [3] (setting [6]) and 2.93 in assay [3] (setting [7]). Further, the figures for the cell count in assay [3] (setting [8]) and in assay [3] (setting [9]) were 11600 and 12700, respectively.
On to `O=C(N[C@@H](CO)[C@H](O)c1ccc([N+](=O)[O-])cc1)C(Cl)Cl`, for which the parasite load remaining in assay [1] is 85.6% (inactive) and 68.5% (inactive). Moreover, the viability in assay [1] is 77.9% and 95.2%. The red/green cell ratio (normalised) in assay [2] is 0.9 (inactive). In addition, the normalised cell number in assay [2] (setting [4]) was 1.15; in assay [2] (setting [5]), 1.04. Besides, the fold change in assay [3] (setting [6]) is 1 (inactive); in assay [3] (setting [7]) it was 1.84. The cell count in assay [3] (setting [8]) and in assay [3] (setting [9]) was 11600 throughout.
Consider `CCCCC/C=C/CCC(=O)N[C@H]1[C@H](Oc2c3cc4cc2Oc2ccc(cc2Cl)[C@@H](O[C@@H]2O[C@H](CO)[C@@H](O)[C@H](O)[C@H]2NC(C)=O)[C@@H]2NC(=O)[C@H](NC(=O)[C@@H]4NC(=O)[C@H]4NC(=O)C(Cc5ccc(c(Cl)c5)O3)NC(=O)[C@H](N)c3ccc(O)c(c3)Oc3cc(O)cc4c3)c3ccc(O)c(c3)-c3c(OC4O[C@H](CO)[C@@H](O)[C@H](O)[C@@H]4O)cc(O)cc3[C@@H](C(=O)O)NC2=O)O[C@H](CO)[C@@H](O)[C@@H]1O` (some centres not stated), for which the parasite load remaining in assay [1] is 146% (inactive). In assay [1], the viability amounted to 99.2%. For the same molecule, the red/green cell ratio (normalised) in assay [2] was 1.02 (inactive). Also, the normalised cell number was determined as 0.94 in assay [2] (setting [4]) and 0.96 in assay [2] (setting [5]). The fold change was 0.918 (inactive) in assay [3] (setting [6]) and 5.67 in assay [3] (setting [7]). Moreover, the cell count stood at 12100 in assay [3] (setting [8]) and 13200 in assay [3] (setting [9]).
Regarding `CCN[C@@H]1C[C@H](N)[C@@H](O[C@H]2OC(CN)=CC[C@H]2N)[C@H](O)[C@H]1OC1OC[C@](C)(O)[C@H](NC)[C@H]1O` (some centres not stated), in assay [1], the parasite load remaining is 81% (inactive). Also, the viability in assay [1] stood at 99.2%. For the same molecule, the red/green cell ratio (normalised) in assay [2] was 0.96 (inactive). For the same molecule, the results for the normalised cell number in assay [2] (setting [4]) and in assay [2] (setting [5]) were 1.05 and 1, respectively. The fold change in assay [3] (setting [6]) was 0.763 (inactive); in assay [3] (setting [7]), 6.26. For the same molecule, the cell count in assay [3] (setting [8]) came to 8580; in assay [3] (setting [9]), 11200.
For the molecule `O=C(O)C1=C(CSc2nnnn2CS(=O)(=O)O)CS[C@@H]2C(NC(=O)[C@H](O)c3ccccc3)C(=O)N12` (some centres not stated), the parasite load remaining in assay [1] is 57.8% (inactive). In addition, in assay [1], the viability came to 103%. For the same molecule, the red/green cell ratio (normalised) in assay [2] was 0.95 (inactive). Besides, the normalised cell number in assay [2] (setting [4]) is 1.08; in assay [2] (setting [5]), 1.03. Besides, the fold change in assay [3] (setting [6]) was 0.834 (inactive); in assay [3] (setting [7]), 4.26. Further, the cell count in assay [3] (setting [8]) was determined as 10700; in assay [3] (setting [9]), 12900.
Consider `C/C=C\C1=C(C(=O)O)N2C(=O)C(NC(=O)C(N)c3ccc(O)cc3)C2SC1` (configuration not stated), for which the parasite load remaining in assay [1] is 117% (inactive) and 53.4% (inactive). The viability in assay [1] was 69.3% and 102%. In addition, the red/green cell ratio (normalised) in assay [2] is 1.07 (inactive). In addition, the normalised cell number worked out at 0.97 in assay [2] (setting [4]) and 1.04 in assay [2] (setting [5]). In addition, the fold change is 0.891 (inactive) in assay [3] (setting [6]) and 4.02 in assay [3] (setting [7]). Besides, the values for the cell count in assay [3] (setting [8]) and in assay [3] (setting [9]) were 11600 and 13100, respectively.
With `CO/N=C(\C(=O)NC1C(=O)N2C(C(=O)OCOC(=O)C(C)(C)C)=C(/C=C\c3scnc3C)CSC12)c1csc(N)n1` (configuration not stated), the parasite load remaining in assay [1] is 101% (inactive) and 42.8% (inactive). Also, the viability in assay [1] was 81.5% and 105%. The red/green cell ratio (normalised) in assay [2] was 0.92 (inactive). Moreover, the normalised cell number stood at 1.21 in assay [2] (setting [4]) and 1.12 in assay [2] (setting [5]). Further, the fold change in assay [3] (setting [6]) was 0.904 (inactive); in assay [3] (setting [7]), 4.33. In addition, the values for the cell count in assay [3] (setting [8]) and in assay [3] (setting [9]) were 11600 and 12800, respectively.
Consider `CCC(C)C(N)C1=NC(C(=O)NC(CC(C)C)C(=O)NC(CCC(=O)O)C(=O)NC(C(=O)NCCCCC2NC(=O)C(CC(N)=O)NC(=O)C(CC(=O)O)NC(=O)C(Cc3cnc[nH]3)NC(=O)C(Cc3ccccc3)NC(=O)C(C(C)CC)NC(=O)C(CCCN)NC2=O)C(C)CC)CS1` (stereo not drawn) (cyclo(DNK([Ile-Glu-Leu-X2])[Orn]IFH); configuration not given here), for which the parasite load remaining in assay [1] is 93.7% (inactive) and 69.5% (inactive). Also, the viability in assay [1] was 71.2% and 97.2%. Further, in assay [2], the red/green cell ratio (normalised) was 0.87 (inactive). In addition, the normalised cell number in assay [2] (setting [4]) turned out to be 1.23; in assay [2] (setting [5]), 1.06. Further, the fold change is 0.838 (inactive) in assay [3] (setting [6]) and 0.994 in assay [3] (setting [7]). The cell count in assay [3] (setting [8]) came out at 10300; in assay [3] (setting [9]) it was 12300.
In the case of `Cc1c2oc3c(C)ccc(C(=O)OC(C)C4NC(=O)C(C(C)C)N(C)C(=O)CN(C)C(=O)C5CCCN5C(=O)C(C(C)C)NC4=O)c3nc-2c(C(=O)OC(C)C2NC(=O)C(C(C)C)N(C)C(=O)CN(C)C(=O)C3CCCN3C(=O)C(C(C)C)NC2=O)c(N)c1=O` (configuration not stated) (I: cyclo([Sar][NMeV]TVP) / II: cyclo([Sar][NMeV]TVP); linker I:3-II:3 via Actinocin(9to1); configuration not given here), the parasite load remaining in assay [1] was -0.105% (inactive). In addition, the viability in assay [1] came out at 76.4%. In addition, in assay [2], the red/green cell ratio (normalised) is 1.97 (active). Also, the normalised cell number in assay [2] (setting [4]) was determined as 0.25; in assay [2] (setting [5]), 0.49. The fold change is 0.996 (inactive) in assay [3] (setting [6]) and 1.67 in assay [3] (setting [7]). Besides, the cell count in assay [3] (setting [8]) is 2910; in assay [3] (setting [9]), 2920.
As for `CCCCCCCCCCCCCCCC(=O)OC[C@H](NC(=O)C(Cl)Cl)[C@H](O)c1ccc([N+](=O)[O-])cc1`, the parasite load remaining in assay [1] is 77.1% (inactive). Moreover, in assay [1], the viability is 134%. Moreover, the red/green cell ratio (normalised) in assay [2] is 1.04 (inactive). In addition, the normalised cell number in assay [2] (setting [4]) turned out to be 1.01; in assay [2] (setting [5]), 1.06. For the same molecule, the fold change is 0.906 (inactive) in assay [3] (setting [6]) and 2.23 in assay [3] (setting [7]). Besides, the cell count in assay [3] (setting [8]) is 10500; in assay [3] (setting [9]), 11500.
As for `CN[C@@H]1[C@@H](O[C@H]2O[C@H](CO)[C@@H](N)[C@H](O)[C@H]2O)O[C@H]2C[C@@H](N)[C@H](O[C@H]3[C@H](O)[C@@H](O)[C@H](N)C[C@@H]3N)O[C@@H]2[C@@H]1O`, in assay [1], the parasite load remaining was 70.7% (inactive) and 61.8% (inactive). The viability in assay [1] is 108% and 98.4%. For the same molecule, the red/green cell ratio (normalised) in assay [2] was 1.38 (inactive). The normalised cell number in assay [2] (setting [4]) is 0.99; in assay [2] (setting [5]), 1.36. The fold change in assay [3] (setting [6]) was 0.903 (inactive); in assay [3] (setting [7]), 5.22. Also, the cell count was found to be 12300 in assay [3] (setting [8]) and 13600 in assay [3] (setting [9]).
In the case of `COc1cc([C@@H]2c3cc4c(cc3C(OC3O[C@@H]5COC(C)O[C@H]5[C@H](O)[C@H]3O)C3COC(=O)[C@@H]32)OCO4)cc(OC)c1O` (some centres not stated), the parasite load remaining in assay [1] was 116% (inactive) and 63.3% (inactive). In assay [1], the viability is 71.1% and 87.6%. In addition, the red/green cell ratio (normalised) in assay [2] was 0.85 (inactive). For the same molecule, the normalised cell number in assay [2] (setting [4]) is 0.36; in assay [2] (setting [5]), 0.31. Besides, the fold change in assay [3] (setting [6]) was 0.832 (inactive); in assay [3] (setting [7]), 1.86. The cell count in assay [3] (setting [8]) was determined as 3220; in assay [3] (setting [9]), 3870.
Regarding `CC(=O)OCC(=O)[C@@]1(OC(C)=O)[C@@H](C)CC2C3C[C@H](F)C4=CC(=O)C=C[C@]4(C)[C@@]3(F)[C@@H](O)C[C@@]21C` (some centres not stated), the parasite load remaining in assay [1] is 202% (inactive). Further, the viability in assay [1] is 105%. In assay [2], the red/green cell ratio (normalised) is 1.18 (inactive). The normalised cell number in assay [2] (setting [4]) came out at 1.13; in assay [2] (setting [5]), 1.34. For the same molecule, the fold change in assay [3] (setting [6]) is 0.928 (inactive); in assay [3] (setting [7]), 4.21. Besides, the figures for the cell count in assay [3] (setting [8]) and in assay [3] (setting [9]) were 7220 and 7780, respectively.

Broadly, the viability is a read-out of living cells in per cent, often relative to untreated cells.

(Values after PubChem BioAssay.)
